Reference: PubChem BioAssay (NCATS)
Records with an inconclusive call do not appear. Activity calls are given as the source filed them. Unless noted, calls come from the whole dose curve; as a rule, active = well fitted inhibition curve with a large enough effect; inconclusive = small, poorly fitted or top-dose-only effect; inactive = flat fitted curve, though single readings scatter.

Columns and labels:
CP252 = assay: qHTS profiling for inhibitors of Plasmodium falciparum proliferation (AID 504749);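 note: 0% = DMSO vehicle and full inhibition = artemisinin control; nearly all actives have a fitted effect of over 60% in size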; conditions: P. falciparum in erythrocytes, SYBR Green DNA, 72 h; series mostly up to 28.7 µM
Method in brief: (§1)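 Readout was DNA-dye fluorescence from lysed cultures, ex 485/em 535 nm. Parasitized red cells had grown 72 h with compound; data scaled between 0.29 uM artemisinin and DMSO wells and corrected using vehicle-only plates.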

CP256 = assay: as above; conditions: P. falciparum in erythrocytes, SYBR Green DNA, 72 h; series mostly up to 28.7 µM
Method in brief: as §1

CP260 = assay: as above; conditions: P. falciparum in erythrocytes, SYBR Green DNA, 72 h; series mostly up to 28.7 µM
Method in brief: as §1

CP262 = assay: as above; conditions: P. falciparum in erythrocytes, SYBR Green DNA, 72 h; series mostly up to 28.7 µM
Method in brief: as §1

CP265 = assay: as above; conditions: P. falciparum in erythrocytes, SYBR Green DNA, 72 h; series mostly up to 28.7 µM
Method in brief: as §1

CP266 = assay: as above; conditions: P. falciparum in erythrocytes, SYBR Green DNA, 72 h; series mostly up to 28.7 µM
Method in brief: as §1

CP268 = assay: as above; conditions: P. falciparum in erythrocytes, SYBR Green DNA, 72 h; series mostly up to 28.7 µM
Method in brief: as §1

CP269 = assay: as above; conditions: P. falciparum in erythrocytes, SYBR Green DNA, 72 h; series mostly up to 28.7 µM
Method in brief: as §1

CP286 = assay: as above; conditions: P. falciparum in erythrocytes, SYBR Green DNA, 72 h; series mostly up to 28.7 µM
Method in brief: as §1

CP291 = assay: as above; conditions: P. falciparum in erythrocytes, SYBR Green DNA, 72 h; series mostly up to 28.7 µM
Method in brief: as §1

CP297 = assay: as above; conditions: P. falciparum in erythrocytes, SYBR Green DNA, 72 h; series mostly up to 28.7 µM
Method in brief: as §1

CP305 = assay: as above; conditions: P. falciparum in erythrocytes, SYBR Green DNA, 72 h; series mostly up to 28.7 µM
Method in brief: as §1

CP315 = assay: as above; conditions: P. falciparum in erythrocytes, SYBR Green DNA, 72 h; series mostly up to 28.7 µM
Method in brief: as §1

CP325 = assay: as above; conditions: P. falciparum in erythrocytes, SYBR Green DNA, 72 h; series mostly up to 28.7 µM
Method in brief: as §1

CP329 = assay: as above; conditions: P. falciparum in erythrocytes, SYBR Green DNA, 72 h; series mostly up to 28.7 µM
Method in brief: as §1

DFO2036 = assay: as above; conditions: P. falciparum in erythrocytes, SYBR Green DNA, 72 h; series mostly up to 28.7 µM
Method in brief: as §1

DIV14 = assay: as above; conditions: P. falciparum in erythrocytes, SYBR Green DNA, 72 h; series mostly up to 28.7 µM
Method in brief: as §1

DIV30 = assay: as above; conditions: P. falciparum in erythrocytes, SYBR Green DNA, 72 h; series mostly up to 28.7 µM
Method in brief: as §1

Dd2 = assay: as above; conditions: P. falciparum in erythrocytes, SYBR Green DNA, 72 h; series mostly up to 28.7 µM
Method in brief: as §1

ECU = assay: as above; conditions: P. falciparum in erythrocytes, SYBR Green DNA, 72 h; series mostly up to 28.7 µM
Method in brief: as §1

FAB9 = assay: as above; conditions: P. falciparum in erythrocytes, SYBR Green DNA, 72 h; series mostly up to 28.7 µM
Method in brief: as §1

GB4 = assay: as above; conditions: P. falciparum in erythrocytes, SYBR Green DNA, 72 h; series mostly up to 28.7 µM
Method in brief: as §1

HB3 = assay: as above; conditions: P. falciparum in erythrocytes, SYBR Green DNA, 72 h; series mostly up to 28.7 µM
Method in brief: as §1

ICS = assay: as above; conditions: P. falciparum in erythrocytes, SYBR Green DNA, 72 h; series mostly up to 28.7 µM
Method in brief: as §1

JCK = assay: as above; conditions: P. falciparum in erythrocytes, SYBR Green DNA, 72 h; series mostly up to 28.7 µM
Method in brief: as §1

N140 = assay: as above; conditions: P. falciparum in erythrocytes, SYBR Green DNA, 72 h; series mostly up to 28.7 µM
Method in brief: as §1

P93_24 = assay: as above; conditions: P. falciparum in erythrocytes, SYBR Green DNA, 72 h; series mostly up to 28.7 µM
Method in brief: as §1

P94_40 = assay: as above; conditions: P. falciparum in erythrocytes, SYBR Green DNA, 72 h; series mostly up to 28.7 µM
Method in brief: as §1

PAD = assay: as above; conditions: P. falciparum in erythrocytes, SYBR Green DNA, 72 h; series mostly up to 28.7 µM
Method in brief: as §1

PC15 = assay: as above; conditions: P. falciparum in erythrocytes, SYBR Green DNA, 72 h; series mostly up to 28.7 µM
Method in brief: as §1

PC26 = assay: as above; conditions: P. falciparum in erythrocytes, SYBR Green DNA, 72 h; series mostly up to 28.7 µM
Method in brief: as §1

PC49 = assay: as above; conditions: P. falciparum in erythrocytes, SYBR Green DNA, 72 h; series mostly up to 28.7 µM
Method in brief: as §1

SC27B = assay: as above; conditions: P. falciparum in erythrocytes, SYBR Green DNA, 72 h; series mostly up to 28.7 µM
Method in brief: as §1

TAB109 = assay: as above; conditions: P. falciparum in erythrocytes, SYBR Green DNA, 72 h; series mostly up to 28.7 µM
Method in brief: as §1

TAB113 = assay: as above; conditions: P. falciparum in erythrocytes, SYBR Green DNA, 72 h; series mostly up to 28.7 µM
Method in brief: as §1

TAB165 = assay: as above; conditions: P. falciparum in erythrocytes, SYBR Green DNA, 72 h; series mostly up to 28.7 µM
Method in brief: as §1

W2 = assay: as above; conditions: P. falciparum in erythrocytes, SYBR Green DNA, 72 h; series mostly up to 28.7 µM
Method in brief: as §1

[1] = biological target: Nuclear receptor subfamily 1 group I member 2 (Rattus norvegicus) (UniProt Q9R1A7); assay: qHTS assay for small molecule activators of the rat pregnane X receptor (rPXR) signaling pathway (AID 651751; call rule not given here; note: 0% is about no effect); conditions: rPXR reporter cells, luciferase (One-Glo), 24 h
[2] = qHTS assay for small molecule activators of the human pregnane X receptor (PXR) signaling pathway (AID 720659; call rule not given here; note: 0% is about no effect)

Chain of Nuclear receptor subfamily 1 group I member 2 (Rattus norvegicus) (Q9R1A7 whole entry, looked up): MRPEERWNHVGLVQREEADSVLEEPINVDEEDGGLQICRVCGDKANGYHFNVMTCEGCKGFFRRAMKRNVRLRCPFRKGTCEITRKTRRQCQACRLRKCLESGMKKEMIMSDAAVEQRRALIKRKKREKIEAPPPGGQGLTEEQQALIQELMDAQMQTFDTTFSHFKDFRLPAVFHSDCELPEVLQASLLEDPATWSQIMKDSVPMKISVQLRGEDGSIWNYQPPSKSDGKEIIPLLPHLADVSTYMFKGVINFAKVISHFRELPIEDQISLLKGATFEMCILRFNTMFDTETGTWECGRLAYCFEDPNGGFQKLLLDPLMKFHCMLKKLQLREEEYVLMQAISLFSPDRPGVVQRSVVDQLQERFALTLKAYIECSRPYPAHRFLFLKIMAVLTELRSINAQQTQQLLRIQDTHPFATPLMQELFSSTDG

C[C@@H]1[C@H](O)[C@@H](C)/C=C/C=C/C=C/C=C/C=C/C=C/C=C/[C@H](O[C@@H]2O[C@H](C)[C@@H](O)[C@H](N)[C@@H]2O)C[C@@H]2O[C@](O)(C[C@@H](O)C[C@@H](O)[C@H](O)CC[C@@H](O)C[C@@H](O)CC(=O)O[C@H]1C)C[C@H](O)[C@H]2C(=O)O
inactive: Potency (CP252) | Potency (CP256) | Potency (CP260) | Potency (CP262) | Potency (CP265) | Potency (CP266) | Potency (CP268) | Potency (CP269) | Potency (CP286) | Potency (CP291) | Potency (CP297) | Potency (CP305) | Potency (CP315) | Potency (CP325) | Potency (CP329) | Potency (DFO2036) | Potency (DIV14) | Potency (DIV30) | Potency (Dd2) | Potency (ECU) | Potency (FAB9) | Potency (GB4) | Potency (HB3) | Potency (ICS) | Potency (JCK) | Potency (N140) | Potency (P93_24) | Potency (P94_40) | Potency (PAD) | Potency (PC15) | Potency (PC26) | Potency (PC49) | Potency (SC27B) | Potency (TAB109) | Potency (TAB113) | Potency (TAB165) | Potency (W2) | max response [1] -0.988% | outcome [2]
